Bioassay records deposited in PubChem by National Center for Advancing Translational Sciences (NCATS).
uPA generation – blocks generation of uPA at the cell surface; actives 0.31% (n = 330,000); cell surface uPA generation assay, qHTS; Potency, µM (top dose mostly 38.3 µM), hits mostly inhibitors; active = well fitted inhibition curve with a large enough effect; inconclusive = small, poorly fitted or top-dose-only effect; inactive = no such curve, though single readings can be large or run the other way; tested in mouse RAW 264.7 cells; also: nearly all actives have a fitted effect of over 55% in size
VDR inh – inhibitors of human vitamin D receptor | P11473 | AID 504847 | actives 0.93% (n = 400,000) | VDR-SRC2-3 peptide fluorescence polarization, 2 h | Potency, µM, actives largely listed as inhibitors
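The screen uses fluorescence polarization to detect compounds that interfere with recruitment of the SRC2-3 coactivator peptide to VDR; plates are read after 2 h at room temperature.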
TSHR antag – antagonists of human thyroid stimulating hormone receptor; P16473; TSHR-expressing cells, TSH-stimulated cAMP HTRF, 2 h; active compounds read low; activity change, negative = inhibition, % at 11.5 µM; actives 0.2% (n = 330,000); AID 504810;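 active = activity change below a set negative limit, meaning inhibition stronger than a set level, cut at about -70% in these data; inconclusive = activity change between two set negative limits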
Target sequence (P16473 whole entry, looked up): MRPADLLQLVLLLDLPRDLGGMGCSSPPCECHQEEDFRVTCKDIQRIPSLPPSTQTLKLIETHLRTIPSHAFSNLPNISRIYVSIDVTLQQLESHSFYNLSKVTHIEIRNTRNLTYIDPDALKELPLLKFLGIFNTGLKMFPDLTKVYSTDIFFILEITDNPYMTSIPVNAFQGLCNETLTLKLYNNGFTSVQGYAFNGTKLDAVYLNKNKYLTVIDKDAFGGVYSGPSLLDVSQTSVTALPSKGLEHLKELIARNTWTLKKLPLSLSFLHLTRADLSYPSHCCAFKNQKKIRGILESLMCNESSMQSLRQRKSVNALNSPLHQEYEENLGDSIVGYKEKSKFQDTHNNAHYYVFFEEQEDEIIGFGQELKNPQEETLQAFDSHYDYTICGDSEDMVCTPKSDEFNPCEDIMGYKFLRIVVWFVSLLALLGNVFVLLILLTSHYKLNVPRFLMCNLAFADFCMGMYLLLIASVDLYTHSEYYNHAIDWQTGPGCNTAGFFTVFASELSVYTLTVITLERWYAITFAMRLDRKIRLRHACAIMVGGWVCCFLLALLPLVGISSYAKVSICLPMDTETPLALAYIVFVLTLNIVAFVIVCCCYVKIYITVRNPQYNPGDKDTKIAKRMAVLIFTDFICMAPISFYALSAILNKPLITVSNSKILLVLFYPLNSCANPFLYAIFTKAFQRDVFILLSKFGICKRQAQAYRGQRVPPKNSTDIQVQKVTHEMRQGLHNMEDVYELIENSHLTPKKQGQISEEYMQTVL
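TSHR-expressing cells, 200/well, pre-treated with compound, then stimulated with EC80 TSH (4nM final) for 2 hours at 37 deg C. cAMP measured by competitive HTRF: anti-cAMP cryptate antibody in lysis buffer plus cAMP-d2, read after 30 minutes at room temperature.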
TSG101-PTAP inh – blocks PTAP/TSG101 interaction to inhibit HIV-1 budding | 340,000 tested, under 10 active | Q99816 | Fluorescence polarization, FITC-PTAP peptide / Tsg101 binding | Potency, µM (top dose mostly 115 µM), most hits filed as inhibitors; active = well fitted inhibition curve with a large enough effect in the main read-out, with a control signal flat, not every such curve was filed as active; inconclusive = small, poorly fitted or top-dose-only effect, or effect the other way, or a change in a side signal; inactive = no such curve, though single readings can be large or run the other way
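Steps: Tsg101 binding domain dispensed (10 uM final), compounds pinned in DMSO, FITC-labeled PTAP-motif peptide added (50 nM final); after 20 min binding at room temperature, polarization measured.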
PLK1 PBD inh – blocks phosphopeptide binding to human PLK1 polo-box domain | P53350 | Plk1 PBD binding of FITC phosphopeptide, fluorescence polarization | Potency, µM, hits mostly inhibitors | actives 2.8% (n = 360,000) | AID 720504; also: series mostly up to about 57 µM; nearly all actives have a fitted effect of over 65% in size
Large screens that a line does not name were inactive; ! = a repeat was not active. This is a sample that favours compounds with a hit; in the whole collection about 3.1% have one here. Unless noted, calls follow the shape of the dose curve; as a rule, active = well fitted curve in the direction sought with a large enough effect; inconclusive = small, poorly fitted or top-dose-only effect, or another doubt; inactive = no such curve, though single readings can be large; an effect the other way counts as inactive or inconclusive.

COC(=O)c1[nH]c2ccc(Cl)cc2c1NC(=O)c1ccccc1[N+](=O)[O-]	none
COc1ccc(-c2cc(=Nc3ccc(C(=O)O)cc3)c3cc(C)ccc3o2)cc1	none
CCCCCCNC(=O)N[C@@H](C(=O)NCCC[C@H]1CN2C(=NC[C@@H]2Cc2ccccc2)N1CCc1cccc(OC)c1)C(C)C	VDR inh inconclusive, PLK1 PBD inh 1.5µM
COc1cc2c(C(=O)Nc3cc(OC)c(OC)c(OC)c3)cn(C)c(=O)c2cc1OC	none (no result: uPA generation, TSHR antag, TSG101-PTAP inh, PLK1 PBD inh)
Cc1cc2nnc(SC(C)C#N)n2c2ccccc12 (stereo not drawn)	PLK1 PBD inh 21.2µM
O=C(c1cc(COc2c(F)cccc2F)on1)N(Cc1ccccc1)CC1CC1	none
c1ccc2c(c1)[nH]c1c(N3CCOCC3)ncnc12	none
CCC(=O)Nc1ccc(C=C(C(C)=O)C(C)=O)cc1	uPA generation inconclusive, VDR inh 79µM
O=C1C(Cl)=C(NCCCO)C(=O)c2ccccc21	none
COc1cc(-c2nnc3sc(C4CCCCC4)nn23)cc(OC)c1OC	none
O=C(Nc1ccncc1)c1cn(-c2ccccc2)nc1-c1cccs1	TSHR antag -75
Cc1ccc(C(C)C)c(OCc2ccc(C(=O)N/N=C/c3ccc(C(=O)O)cc3)cc2)c1	PLK1 PBD inh 24µM
COc1ccc(-n2nnc3c(SC(C(C)=O)C(=O)N(C)C)ncnc32)cc1 (stereo not drawn)	VDR inh 7.1µM, PLK1 PBD inh 24µM
COP(=O)(OC)OC(c1ccc(Cl)cc1)P(=O)(OC)OC (stereo not drawn)	none (no result: uPA generation, TSHR antag, TSG101-PTAP inh, PLK1 PBD inh)
CCC1CCCCN1CCCNC(=O)C1CCN(Cc2nc(-c3ccc(Cl)cc3)oc2C)CC1 (stereo not drawn)	uPA generation 10µM
O=C(Nc1nc(-c2ccccn2)cs1)c1ccc(F)c(S(=O)(=O)N2CCOCC2)c1	uPA generation 3.98µM, VDR inh 89.1µM, PLK1 PBD inh 11.9µM
Cc1cc(Cl)ccc1NC(=O)CN1CCCC1	none
CCc1ccc(N2CC(C(=O)N/N=C/c3ccccc3)CC2=O)cc1 (stereo not drawn)	VDR inh inconclusive, PLK1 PBD inh 27µM (no result: TSHR antag)
CCOC(=O)C1(c2ccccc2)SC(C(=O)OCC)(c2ccccc2)S1 (stereo not drawn)	PLK1 PBD inh 21µM (no result: uPA generation, VDR inh, TSHR antag, TSG101-PTAP inh)
CC(=O)NCCNc1nc(-c2cccc(NS(C)(=O)=O)c2)nc2ccccc12	none (no result: uPA generation, TSHR antag, TSG101-PTAP inh, PLK1 PBD inh)
O=C(Nc1cccc2ccccc12)c1ccccc1	TSHR antag -82.0
CCC(c1nnc(SCC(=O)NCCc2ccc(Cl)cc2Cl)o1)N(C)C (stereo not drawn)	PLK1 PBD inh 26.7µM
COc1ccc2cc(C(=O)C3CCCN(C(=O)c4cccnc4)C3)ccc2c1 (stereo not drawn)	none
CCOCCCn1c(SCC(=O)NC2CCCC2)nc2ccccc2c1=O	VDR inh inconclusive, PLK1 PBD inh 27µM
CCOC(=O)CSc1nc(C)cc(C)n1	none
COc1cccc(-c2[nH]nc3c2C(c2ccoc2)C(C#N)=C(N)O3)c1 (stereo not drawn)	PLK1 PBD inh 27µM (no result: uPA generation)
Cc1oc(-c2cccc(Cl)c2)nc1CN1CCC(C(=O)NC(C)c2ccccc2)CC1 (stereo not drawn)	none (no result: uPA generation, TSHR antag, TSG101-PTAP inh, PLK1 PBD inh)
Cc1ccc2nc(-c3cccc(S(=O)(=O)N4CC(C)OC(C)C4)c3)cn2c1 (stereo not drawn)	PLK1 PBD inh 18.9µM
COc1ccc(CNC(=O)c2ccc(-c3nc(CSc4ccc(C)cc4)c(C)o3)cc2)cc1OC	none (no result: uPA generation, TSHR antag, TSG101-PTAP inh, PLK1 PBD inh)
CCN(CC(=O)Nc1ccc(NC(C)=O)cc1)Cc1c(O)ccc2cc(Br)ccc12	VDR inh inconclusive, PLK1 PBD inh 9.5µM
CCOc1ccccc1C1CC(=O)Nc2c1c(=O)n(C)c1ncnn21 (stereo not drawn)	none (no result: uPA generation, TSHR antag, TSG101-PTAP inh, PLK1 PBD inh)
COc1ccccc1N1CCN(c2nc3ccc(C)cc3n3nnnc23)CC1	none (no result: uPA generation, TSHR antag, TSG101-PTAP inh, PLK1 PBD inh)
CCc1ccc(S(=O)(=O)NC(=S)Nc2ccccc2)cc1	VDR inh inconclusive, PLK1 PBD inh 27µM
O=C(Nc1cc(=O)[nH]c(=O)[nH]1)c1cc(Cl)ccc1Cl	uPA generation 3.55µM
COc1cccc(CNC(=O)[C@H](C)NC(=O)C2CCN(S(=O)(=O)c3ccccc3)CC2)c1	VDR inh inconclusive, PLK1 PBD inh 27µM
O=C(CN1CCN(C(=O)c2ccccc2)CC1)Nc1ccc(Cl)cc1F	TSHR antag -79
